Here are results for six compounds from PubChem BioAssay.

A short description of experiment [1]: A549 cell viability effects, profiling panel, calcein-AM fluorescence, 48 h, basal (AID 1162). Note: test concentration not given here. The settings on record: higher = more signal.
Experiment [2] is described as follows: adipocyte viability effects, profiling panel, cell-based, 3T3-L1 adipocytes, calcein-AM fluorescence, 48 h, basal (AID 1163). Note: test concentration not given here. Particulars: 3T3-L1 adipocytes viability, higher = more signal.
Experiment [3] in a line: HepG2 cell viability effects, profiling panel, calcein-AM fluorescence, 48 h, basal (AID 1164). Note: test concentration not given here. Particulars: higher = more signal.
A short description of experiment [4]: MM1S cell viability effects, profiling panel, calcein-AM fluorescence, 48 h, basal (AID 1165).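 Note: viability of MM1S multiple myeloma cells under basal unstimulated conditions; test concentration not given here.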 The settings on record: higher = more signal.
Experiment [5] in a line: basal RPMI8226 viability, no added stimulus, profiling panel, cell-based, calcein-AM fluorescence, 48 h, PK04 Diversity Set (AID 1166).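 Note: cells grown under basal conditions without added stimulus; test concentration not given here.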 The settings on record: RPMI8226 myeloma viability, higher = more signal.
Experiment [6] in a line: basal HepG2 mitochondrial membrane potential changes, profiling panel, cell-based, JC-1 fluorescence, 24 h, 100 nL compound (AID 1167). Note: test concentration not given here. Particulars: higher = more signal.
Experiment [7] is described as follows: basal 3T3-L1 adipocyte mitochondrial potential changes, profiling panel, cell-based, JC-1 fluorescence, 3T3-L1 adipocytes, 24 h, 100 nL compound (AID 1168). Note: test concentration not given here. Particulars: JC-1 mitochondrial fluorescence, higher = more signal, called active from +8 up or from −8 down.
Experiment [8] can be described thus: basal RPMI8226 mitochondrial membrane potential changes, profiling panel, cell-based, JC-1 fluorescence, 24 h, 100 nL compound (AID 1169). Note: test concentration not given here. The settings on record: RPMI8226 myeloma, JC-1 mitochondrial potential fluorescence, higher = more signal.
Experiment [9] in a line: basal MM1S mitochondrial membrane potential changes, profiling panel, cell-based, JC-1 fluorescence, 24 h, 100 nL compound (AID 1170). Note: test concentration not given here. The settings on record: higher = more signal.
The nature of experiment [10]: A549 lung cancer cell viability effects, profiling panel, resazurin fluorescence, 24 h, PK04 Diversity Set (AID 1171). Note: test concentration not given here. Particulars: higher = more signal, called active from +8 up or from −8 down.
Experiment [11] in a line: HepG2 liver cancer cell viability effects, profiling panel, resazurin fluorescence, 24 h, PK04 Diversity Set (AID 1172). Note: test concentration not given here. Particulars: higher = more signal. For orientation: The colour change of resazurin is a common sign of viable cells or microbes.
A short description of experiment [12]: basal S. cerevisiae growth modulation, no modifier, primary screen, OD600, strain BY4716, 24 h, basal condition (AID 1173). The settings on record: OD600, 24 h, higher = more signal, called active from +8 up or from −8 down.
Experiment [13] in a line: MM1S myeloma cell viability, profiling panel, resazurin fluorescence, basal, 24 h, PK04 Diversity Set (AID 1174). Note: test concentration not given here. Particulars: higher = more signal, called active from +8 up or from −8 down.
The target in experiment [14] is Dihydroorotate dehydrogenase (quinone), mitochondrial (Plasmodium falciparum (isolate 3D7)) (UniProt Q08210). The experiment is described as follows: PfDHODH enzyme inhibitors, primary screen, biochemical, C-terminal His tag, absorbance 600 nm (AID 1175).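 Note: recombinant parasite enzyme with a five histidine tag at its C terminus; test concentration not given here.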 The settings on record: DCIP absorbance 600 nm, higher = more signal, called active from +8 up or from −8 down.
The nature of experiment [15]: P. aeruginosa biofilm formation inhibitors, primary screen, strain PAO1, LB-PBS medium, absorbance 600 nm (AID 1176). Note: test concentration not given here. Particulars: P. aeruginosa PAO1 growth/biofilm, A600, 12 h; higher = more signal.
A short description of experiment [16]: S. cerevisiae RM11-1a growth modifiers, primary screen, strain RM11-1a, OD600, basal, 24 h (AID 1177).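 Note: cultures grown under basal conditions with no added stressor; test concentration not given here.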 The settings on record: OD600, 24 h, higher = more signal, called active from +8 up or from −8 down.
Experiment [17] is described as follows: E. coli acrAB mutant growth effects, primary screen, E. coli filamentation inducers, strain DRC39, OD650, 24 h (AID 1178).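 Note: growth measured as culture turbidity by optical density at 650 nm; test concentration not given here.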 The settings on record: higher = more signal, called active from +8 up or from −8 down.
The nature of experiment [18]: E. coli acrAB mutant growth effects, primary screen, E. coli filamentation inducers, strain DRC39, OD650, 48 h (AID 1179).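 Note: screen aims at cell division blockers that make cells filament.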 The settings on record: E. coli DRC39 delta-acrAB growth, higher = more signal, called active from +8 up or from −8 down.
Experiment [19] is described as follows: RPMI8226 myeloma cell viability, profiling panel, resazurin fluorescence, basal, 24 h, PK04 Diversity Set (AID 1180).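 Note: RPMI8826 multiple myeloma cell line at 5000 cells per well; test concentration not given here.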 The settings on record: higher = more signal.
Experiment [20] has as its target E3 ubiquitin-protein ligase XIAP (Homo sapiens) (UniProt P98170). The experiment is described as follows: XIAP binders, primary screen, biophysical, small-molecule microarray, fluorescence 635 nm (AID 1181).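 Note: score merges 667 nm emission and signal to noise over triplicate slides.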 The settings on record: small-molecule microarray binding, higher = more signal.

“And” between values parts separate entries of the source, which are not always exact repeats. Equal values may be shown once. The source made the active and inactive calls. Unless noted, the rule behind the calls is not given here.

Chain of E3 ubiquitin-protein ligase XIAP (Homo sapiens) (P98170 whole entry, looked up): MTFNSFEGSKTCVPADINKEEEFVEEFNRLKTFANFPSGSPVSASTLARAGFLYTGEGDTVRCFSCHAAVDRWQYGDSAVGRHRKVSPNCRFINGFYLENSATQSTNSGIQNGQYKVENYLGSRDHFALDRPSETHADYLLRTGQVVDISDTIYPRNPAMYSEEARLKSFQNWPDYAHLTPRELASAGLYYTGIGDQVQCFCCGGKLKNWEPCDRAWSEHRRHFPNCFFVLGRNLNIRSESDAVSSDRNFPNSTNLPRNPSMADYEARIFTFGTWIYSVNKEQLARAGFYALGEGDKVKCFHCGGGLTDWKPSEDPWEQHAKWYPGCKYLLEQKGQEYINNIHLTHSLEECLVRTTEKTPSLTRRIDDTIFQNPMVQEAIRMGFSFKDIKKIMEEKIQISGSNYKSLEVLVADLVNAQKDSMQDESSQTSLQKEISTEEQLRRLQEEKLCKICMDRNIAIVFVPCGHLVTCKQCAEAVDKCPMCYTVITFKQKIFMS
Chain of Dihydroorotate dehydrogenase (quinone), mitochondrial (Plasmodium falciparum (isolate 3D7)) (Q08210 whole entry, looked up): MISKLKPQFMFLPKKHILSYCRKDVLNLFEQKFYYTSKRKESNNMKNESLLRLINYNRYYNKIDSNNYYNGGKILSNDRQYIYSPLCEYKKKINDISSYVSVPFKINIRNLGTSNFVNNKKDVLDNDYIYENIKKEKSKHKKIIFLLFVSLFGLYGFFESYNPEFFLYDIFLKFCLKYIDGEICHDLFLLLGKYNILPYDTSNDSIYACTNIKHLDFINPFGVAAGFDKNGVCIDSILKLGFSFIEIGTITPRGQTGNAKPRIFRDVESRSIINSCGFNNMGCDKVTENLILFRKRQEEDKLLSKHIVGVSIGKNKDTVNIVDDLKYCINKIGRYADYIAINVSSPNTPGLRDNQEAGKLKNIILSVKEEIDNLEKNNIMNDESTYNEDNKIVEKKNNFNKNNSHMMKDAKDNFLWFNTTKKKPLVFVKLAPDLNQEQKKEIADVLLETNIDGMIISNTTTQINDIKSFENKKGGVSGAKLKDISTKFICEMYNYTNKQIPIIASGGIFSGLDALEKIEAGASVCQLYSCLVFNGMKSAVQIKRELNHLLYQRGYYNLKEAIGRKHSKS

As for `C[C@@H]1CN2[C@@H](CC[C@@H](C)[C@@H]2c2ccc(Br)cc2)C(=O)O1`, the z-score in experiment [1] is -0.133 and 0.551; in experiment [2], 0.706 and 0.0322; in experiment [3], -0.163 and 0.959; in [4], 0.248 and 0.391; in [5] it was -0.0928 and 0.767; in experiment [6] it was 0.446 and 0.56. The z-score is -0.0606 (inactive) and 0.229 (inactive) in [7]; 0.05 and 0.203 in [8]; 1.26 and -0.901 in experiment [9]; 0.131 (inactive) and -1.45 (inactive) in [10]; 0.0519 and -0.598 in [11]; 0.214 (inactive) and -2.02 (inactive) in [12]. In addition, the z-score is 0.475 (inactive) and -0.181 (inactive) in experiment [13]; -0.188 (inactive) and 0.417 (inactive) in [15]; 0.999 (inactive) and -1.13 (inactive) in experiment [16]; 0.322 (inactive) and 0.819 (inactive) in experiment [17]; -1.32 (inactive) and -0.313 (inactive) in experiment [18]; 0.967 and -0.0883 in [19]. The composite z-score in experiment [14] is 0.694 (inactive) and -1.1 (inactive); in experiment [20] it was 0.118 and 0.166.
With `C[C@@]1([C@@H](NC(=O)Cc2ccccc2)c2ccc(-c3ccccc3)cc2)C[C@H]1C1CCCCC1`, the z-score in experiment [1] was -2.72 and -1.23 and -1.42; in experiment [2], 0.765 and -0.0714 and -0.863; in [3], -2.87 and -0.861 and -0.802; in [4] it was -2.91 and -1.81 and -2; in experiment [5], -4.81 and -1.41 and -1.24; in experiment [6], -3.9 and -0.895 and 0.848. For the same compound, the z-score in experiment [7] was 0.111 (inactive) and -0.332 (inactive) and -1.75 (inactive); in experiment [8], -0.936 and -0.586 and -0.431; in experiment [9] it was -1.71 and 0.0165 and -1.06; in experiment [10], -0.609 (inactive) and 3.96 (inactive) and -0.816 (inactive); in [11] it was -1.11 and 1.82 and -1; in experiment [12] it was 0.332 (inactive) and 0.351 (inactive) and 1.3 (inactive). Further, the z-score in experiment [13] is -0.506 (inactive) and 1.03 (inactive) and -1.05 (inactive); in experiment [15], 2.92 (inactive) and 1.4 (inactive) and 1.18 (inactive); in experiment [16] it was 1.75 (inactive) and 0.465 (inactive) and 1.58 (inactive); in experiment [17], -0.305 (inactive) and -0.278 (inactive) and -1.43 (inactive); in [18] it was -0.0393 (inactive) and -0.777 (inactive) and -0.74 (inactive); in experiment [19], -3.36 and 2.84 and -1.47. The composite z-score was -4.04 (inactive) and -0.594 (inactive) and -0.535 (inactive) in experiment [14]; 0.102 and 0.0464 and -0.02 in experiment [20].
As for `CCCC[C@@H]1CN2[C@@H](CC[C@@H](C)[C@@H]2c2ccc(Br)cc2)C(=O)O1`, the z-score was 0.761 and 1.06 in [1]; -0.857 and -0.567 in experiment [2]; 0.537 and -0.336 in [3]; -1.1 and 0.516 in [4]; 0.309 and -0.616 in experiment [5]; -0.48 and 0.127 in experiment [6]. For the same compound, the z-score in experiment [7] is -0.136 (inactive) and -1.09 (inactive); in experiment [8] it was 0.266 and -0.0989; in experiment [9], 0.0213 and -0.396; in experiment [10], -0.335 (inactive) and -0.178 (inactive); in experiment [11], -0.175 and 0.523; in [12], -1.57 (inactive) and -1.39 (inactive). The z-score is 0.0509 (inactive) and 0.231 (inactive) in experiment [13]; -0.221 (inactive) and -0.175 (inactive) in [15]; 0.229 (inactive) and -0.0641 (inactive) in experiment [16]; 0.777 (inactive) and 0.606 (inactive) in [17]; 0.535 (inactive) and -1.07 (inactive) in [18]; 0.387 and 0.756 in experiment [19]. The composite z-score in experiment [14] was 0.466 (inactive) and -0.248 (inactive); in experiment [20], 0.0537 and -0.185.
For `COC(=O)C1=C(C)N(Cc2ccccc2)C2=C(C(=O)c3ccccc3)[C@H](c3ccccc3)[C@@](O)(C(=O)OC)C(=O)N2[C@@H]1c1ccccc1`, the z-score in [1] is 0.369 and 0.44; in [2], -0.154 and -0.936; in [3] it was 0.217 and 1.26; in experiment [4], -0.317 and 0.332; in experiment [5], -1.15 and 0.0491; in experiment [6], 1.33 and 2.03. Further, the z-score in experiment [7] was -0.393 (inactive) and -1.16 (inactive); in experiment [8], -0.639 and -0.349; in experiment [9], 0.573 and -0.514; in [10] it was 1.39 (inactive) and -0.344 (inactive); in experiment [11], 0.291 and 0.302; in [12], -1.07 (inactive) and -0.683 (inactive). Also, the z-score was -1.34 (inactive) and -0.716 (inactive) in experiment [13]; 0.875 (inactive) and -0.0538 (inactive) in [15]; 1.27 (inactive) and 0.504 (inactive) in experiment [16]; 1.17 (inactive) and 0.312 (inactive) in experiment [17]; 0.592 (inactive) and 0.607 (inactive) in [18]; -0.56 and -0.7 in experiment [19]. The composite z-score in [14] was 0.382 (inactive) and -0.214 (inactive); in experiment [20], 0.0399 and -0.0118.
With `O=C(NN=C1C[C@@H](O)[C@@H](O)[C@@H]2[C@@H]3C(=O)N(Cc4ccc5c(c4)OCO5)C(=O)[C@@H]3CC[C@H]12)OCc1ccccc1`, the z-score in experiment [1] was 0.356; in experiment [2], -0.263; in experiment [3], 0.339; in experiment [4], 0.172; in experiment [5] it was 0.102; in [6], 1.3. For the same compound, the z-score in experiment [7] is 0.415 (inactive); in experiment [8], 0.559; in experiment [9], -1.79; in [10], -0.31 (inactive); in experiment [11] it was -0.0124; in [12], 0.0375 (inactive). Further, the z-score in experiment [13] was -0.203 (inactive); in [15], -0.437 (inactive); in experiment [16], 0.273 (inactive); in [17], 0.883 (inactive); in experiment [18], 1.4 (inactive); in experiment [19], -0.2. Further, the values for the composite z-score in experiment [14] and in experiment [20] were -1.62 (inactive) and 0.106, respectively.
With `C=CCN(CCCC)C(=O)C1N(C(C)(C)CO)C(=O)C2C(C(=O)O)C3C=CC21O3` (stereo not given), the z-score in experiment [1] is -0.77 and -0.624; in experiment [2], 0.75 and 0.349; in [3] it was 0.0674 and -0.857; in experiment [4] it was 1.09 and -0.12; in [5], -0.539 and 0.144; in experiment [6], -0.553 and -0.548. For the same compound, the z-score in experiment [7] is -0.134 (inactive) and 0.142 (inactive); in [8], 0.354 and 0.826; in experiment [9], -0.283 and -0.384; in experiment [10], 0.289 (inactive) and -0.11 (inactive); in [11] it was 0.043 and 0.688; in [12] it was 0.709 (inactive) and -0.0821 (inactive). Moreover, the z-score in experiment [13] was -0.0251 (inactive) and -0.847 (inactive); in experiment [15], 0.385 (inactive) and 0.0126 (inactive); in [16], -0.902 (inactive) and -1.02 (inactive); in [17], 0.378 (inactive) and 0.096 (inactive); in [18], 0.0298 (inactive) and -0.182 (inactive); in experiment [19], -0.131 and -0.803. For the same compound, the composite z-score was -1.46 (inactive) and 0.0326 (inactive) in experiment [14]; -0.162 and -0.195 in experiment [20].
